Assay outcomes (PubChem)
An excerpt weighted towards active compounds, which were near 2.2% of everything screened.
Shn3 3UTR inh = inhibitors of Schnurri-3 3'UTR reporter in osteoblasts | 360,000 tested, 0.52% active | Clone20 osteoblast Shn3 3'UTR firefly luciferase, 24 h | inhibition, % at 12.5 µM;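 active means mean inhibition of at least 75% with every replicate also reaching 75%; inconclusive means mean inhibition at least 75% but some replicate below; inactive means mean inhibition below 75%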;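 further: 0% = median of neutral control wells and 100% = pilot-screen positive control compound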
TRPM1 prom inh = inhibitors of MITF-driven TRPM1 promoter in melanoma cells; SK-MEL-5 TRPM1 promoter luciferase, 24 h; inhibition, % at 12.5 µM; 330,000 tested, 0.83% active;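 active means mean inhibition across replicates of 60% or more, whatever share of single replicates reaches that level; inconclusive means some that reach 60%, reason not given; inactive means mean inhibition across replicates below 60%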
EWS-Fli inh = blocks EWS/Fli oncoprotein-driven transcription | 350,000 tested, 0.67% active | inhibition, % at 12.6 µM | A673 NR0B1-luciferase reporter, viability-normalised;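 active means mean inhibition of at least 50% after viability correction, with every replicate also passing that limit; inconclusive means mean reaches 50% but only one of two replicates passes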;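 further: firefly luciferase signal divided by Alamar Blue viability fluorescence both relative to DMSO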
LGR2 antag = inhibitors of bursicon-induced Drosophila LGR2 receptor cAMP signaling; HEK293 LGR2, CRE-luciferase, bursicon-stimulated, 4 h; inhibition, % at 9.99 µM; 380,000 tested, 0.35% active;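 active means drop in luminescence signal, shown as inhibition above about 50% in the replicate tests, limit read from the data, passing the limit was not always enough; inconclusive means probably only some replicates passing the limit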;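 further: agonist challenge used bursicon conditioned medium at about half maximal strength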
PAX8 reporter = inhibitors of PAX8 transcriptional activity in RMG-I cells; RMG-I TPO-luciferase reporter, SteadyGlo, 24 h; inhibition, % at 12.6 µM; 360,000 tested, 1.2% active; AID 652154;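 active means mean replicate inhibition at least 60% with every replicate also reaching 60%; inconclusive means only one of the two criteria is met; inactive means mean below 60% and not all replicates reaching 60%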;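 further: luciferase light reporting Pax8 driven TPO promoter activity; plate controls were median of neutral control wells for no effect and mitoxantrone controls for full effect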
EBV LMP1 NFkB = inhibitors of Epstein-Barr LMP1-induced NF-kappaB reporter | LMP1-induced NF-kappaB luciferase reporter cells, luminescence | inhibition, % at 12.5 µM | 350,000 tested, 0.69% active | AID 504558; in the data active means inhibition above about 41%; inconclusive means no clear call, values can overlap the other calls;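 further: 0% = neutral control wells and 100% = reference inhibitor control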
An asterisk follows results filed as active; ? = inconclusive; / = not tested or not shown.

SMILES | Shn3 3UTR inh | TRPM1 prom inh | EWS-Fli inh | LGR2 antag | PAX8 reporter | EBV LMP1 NFkB
COc1ccc(-c2ccc3c(c2)[C@@H]2[C@@H](CCN2C(=O)C2CCCC2)[C@H](CO)N3C)cc1 | / | / | -1 | -11 | 76* | /
CC(C)NC(=O)N(C)C[C@H]1Oc2cc(-c3cncnc3)ccc2S(=O)(=O)N([C@@H](C)CO)C[C@@H]1C | / | / | -7 | -11 | / | /
COC(=O)C1C(=O)C=C(Nc2ccc(F)cc2)CC1c1ccc(OC)cc1 (configuration not stated) | -24 | -17 | / | -32 | -56 | -10
O=C(c1cc(-c2ccc3c(c2)OCO3)on1)N1CCOCC1 | -20 | 15 | / | / | / | 62*
CO[C@@H]1CN(C)C(=O)c2ccc(NC(=O)Nc3ccccc3)cc2OC[C@@H](C)N(CC2CC2)C[C@@H]1C | / | / | -2 | -6 | / | /
COc1ccc(-c2nc3ccccn3c2NCc2ccc3c(c2)OCO3)cc1 | -31 | -42 | / | / | / | -14
C[C@@H]1CN([C@H](C)CO)S(=O)(=O)c2ccc(C#Cc3ccccc3F)cc2O[C@@H]1CN(C)CC1CCOCC1 | / | / | -15 | 3 | 37 | /
COc1ccc2c3c([nH]c2c1)[C@@H](CO)N(Cc1ccccc1)CC31CCN(C(=O)Nc2cccc(F)c2)CC1 | / | / | 10 | -6 | / | /
N#C/C(=C\c1ccc([N+](=O)[O-])o1)C(=O)Nc1ccc(F)cc1 | 0 | 33 | 15 | 1 | 13 | -6
Cc1ccc(C(=O)Sc2cccccc2=O)cc1 | 96* | 83* | 34 | 1 | 43 | -19
O=C(Cn1ncc(Cl)c(Cl)c1=O)N1CCN(S(=O)(=O)c2ccc3ccccc3c2)CC1 | 10 | 89* | / | 8 | 97* | 14
O=C(NCC1CCCO1)C(=O)NCC(c1ccco1)N1CCN(c2ccc(F)cc2)CC1 (configuration not stated) | -6 | 13 | 1 | 3 | 34 | -5
C[C@H](CO)N1C[C@H](C)[C@H](CN(C)S(=O)(=O)c2cccs2)OCCCC[C@H](C)Oc2ccc(NC(=O)Nc3ccc(C(F)(F)F)cc3)cc2C1=O | / | / | -6 | -14 | 75* | /
O=C(O)[C@@H]1[C@H]2C[C@H]3c4[nH]c5ccccc5c4CCN3C[C@@H]2CC[C@@H]1O | -3 | 4 | -2 | -5 | 14 | 65*
COc1cccc(C(=O)OCC(=O)NC23CC4CC(CC(C4)C2)C3)c1 | -2 | 3 | 5 | -23 | 1 | 2
CNC[C@H]1OCCCC[C@@H](C)Oc2ccc(NC(=O)c3ccccc3)cc2C(=O)N([C@H](C)CO)C[C@@H]1C | / | / | -1 | 1 | -6 | /
CCOC(=O)c1csc(NC(=O)c2ccc(OCC)cc2)n1 | 7 | 14 | 53* | 50 | 10 | 15
COc1ccc(C2=Nn3c(nnc3-c3ccccc3)SC2)cc1OC | 6 | -12 | / | -26 | / | 9
CC1(Cc2ccc(Cl)cc2)C(=O)Nc2ccc(S(=O)(=O)NC3CCCCC3)cc21 (configuration not stated) | -1 | / | -1 | 37 | 6 | /
COc1ccc(NC(=O)c2ccc(-c3ccc(-c4noc(C)n4)cc3C)cc2)cc1N1CCN(C)CC1 | -17 | ? | 9 | 104* | 32 | -19
O=C(Nc1nc(-c2ccccc2)cs1)c1ccc(N2CCOCC2)c([N+](=O)[O-])c1 | 82 | 80* | / | / | / | 26
Cc1ccccc1Nc1nc(N)nc(CCl)n1 | -15 | -6 | 61* | / | 102* | 1
Cc1ccc(/C(N)=N/OC(=O)c2ccc(C)cc2Cl)cc1 | -22 | 14 | 28 | 59* | -197 | 10
O=C(C[C@H]1CC[C@H]2[C@@H](COC[C@@H](O)CN2Cc2ccc(Oc3ccccc3)cc2)O1)N1CCc2ccccc2C1 | / | / | 45 | / | 105* | /
O=C(NC1CCCCCCC1)c1cc(COc2ccc3ncccc3c2)on1 | 88* | 23 | 17 | / | -2 | 49*
COc1cccc(CN2CC3(CCN(Cc4ccccn4)CC3)c3c([nH]c4cc(OC)ccc34)[C@@H]2CO)c1 | / | / | -5 | -1 | -2 | /
C[C@@H]1CCCCO[C@H](CN(C)C(=O)Nc2ccc(C(F)(F)F)cc2)[C@@H](C)CN([C@@H](C)CO)C(=O)c2cc(NS(=O)(=O)c3ccc(F)cc3)ccc2O1 | / | / | -10 | 18 | 85* | /
CCOC(=O)C(=Cc1ccc(-n2cncn2)cc1)C(=O)OCC | 7 | 41 | 17 | 65* | 13 | 11
Cc1ccc(S(=O)(=O)Nc2ccc3c(c2)C(=O)N([C@@H](C)CO)C[C@H](C)[C@H](CN(C)C)OCCCC[C@H](C)O3)cc1 | / | / | 0 | -9 | 8 | /
Cn1c(-c2ccccc2)cnc1SCC(=O)N1CCCc2ccccc21 | 1 | 3 | -4 | 9 | -2 | -1
